Source: publication PMC8384837, “Expanding the binding specificity for RNA recognition by a PUF domain”

Tests used:
Assay in all cases: yeast three-hybrid, YBZ-1, SC-Leu-His + 0.5 mM 3-AT, 4 days
Details in all cases: tags: N-Gal4 AD-HA kept; label: inside an RPR1-promoter hybrid RNA with tandem MS2 sites; ssRNA
[1] = molecular target: PUM1 PUF domain R4-ACG (Homo sapiens, UniProt Q14671 828-1176, N971A;H972C;Q975G)
In short: (§1)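 Each repeat of the Pumilio-1 PUF domain was randomized at its three base-contacting residues, and these libraries were co-expressed from a centromeric plasmid with matching RNA elements in strain YBZ-1. After four days on SC-Leu (input) or SC-Leu-His + 0.5 mM 3-AT (selection), the repeat regions were PCR-amplified and Illumina-sequenced. The interaction score compares variant frequency between input and selection as a log change, computed in log2 with a pseudocount of 1 for absent variants.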

[2] = molecular target: PUM1 PUF domain R8-RFT (Homo sapiens, UniProt Q14671 828-1176, N1122R;Y1123F;Q1126T)
Sequence of PUM1 PUF domain R8-RFT (Q14671 828-1176 N1122R/Y1123F/Q1126T): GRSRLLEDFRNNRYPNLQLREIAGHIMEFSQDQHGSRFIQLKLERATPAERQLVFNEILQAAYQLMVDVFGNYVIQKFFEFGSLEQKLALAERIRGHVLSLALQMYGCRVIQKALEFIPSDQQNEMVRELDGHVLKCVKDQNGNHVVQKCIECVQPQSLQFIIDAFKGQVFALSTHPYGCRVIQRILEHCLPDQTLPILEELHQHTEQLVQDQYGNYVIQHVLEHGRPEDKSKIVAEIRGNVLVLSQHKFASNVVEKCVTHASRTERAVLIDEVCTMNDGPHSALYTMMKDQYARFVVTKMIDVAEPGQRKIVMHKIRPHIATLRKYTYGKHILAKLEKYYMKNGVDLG
In short: as §1

[3] = molecular target: PUM1 PUF domain R8-HWG (Homo sapiens, UniProt Q14671 828-1176, N1122H;Y1123W;Q1126G)
Sequence of PUM1 PUF domain R8-HWG (Q14671 828-1176 N1122H/Y1123W/Q1126G): as the sequence (Q14671 828-1176 N1122R/Y1123F/Q1126T) above, with R295H, F296W, T299G counted along it
In short: as §1

[4] = molecular target: PUM1 PUF domain R4-GRA (Homo sapiens, UniProt Q14671 828-1176, N971G;H972R;Q975A)
Sequence of PUM1 PUF domain R4-GRA (Q14671 828-1176 N971G/H972R/Q975A): as the sequence (Q14671 828-1176 N1122R/Y1123F/Q1126T) above, with N144G, H145R, Q148A, R295N, F296Y, T299Q counted along it
In short: as §1

[5] = molecular target: PUM1 PUF domain R5-GGR (Homo sapiens, UniProt Q14671 828-1176, C1007G;R1008G;Q1011R)
Sequence of PUM1 PUF domain R5-GGR (Q14671 828-1176 C1007G/R1008G/Q1011R): as the sequence (Q14671 828-1176 N1122R/Y1123F/Q1126T) above, with C180G, R181G, Q184R, R295N, F296Y, T299Q counted along it
In short: as §1

[6] = molecular target: PUM1 PUF domain R5-RHF (Homo sapiens, UniProt Q14671 828-1176, C1007R;R1008H;Q1011F)
Sequence of PUM1 PUF domain R5-RHF (Q14671 828-1176 C1007R/R1008H/Q1011F): as the sequence (Q14671 828-1176 N1122R/Y1123F/Q1126T) above, with C180R, R181H, Q184F, R295N, F296Y, T299Q counted along it
In short: as §1

[7] = molecular target: PUM1 PUF domain R8-YHR (Homo sapiens, UniProt Q14671 828-1176, N1122Y;Y1123H;Q1126R)
Sequence of PUM1 PUF domain R8-YHR (Q14671 828-1176 N1122Y/Y1123H/Q1126R): as the sequence (Q14671 828-1176 N1122R/Y1123F/Q1126T) above, with R295Y, F296H, T299R counted along it
In short: as §1

[8] = molecular target: PUM1 PUF domain R1-KGS (Homo sapiens, UniProt Q14671 828-1176, S863K;R864G;Q867S)
Sequence of PUM1 PUF domain R1-KGS (Q14671 828-1176 S863K/R864G/Q867S): as the sequence (Q14671 828-1176 N1122R/Y1123F/Q1126T) above, with S36K, R37G, Q40S, R295N, F296Y, T299Q counted along it
In short: as §1

[9] = molecular target: PUM1 PUF domain R2-RVE (Homo sapiens, UniProt Q14671 828-1176, N899R;Y900V;Q903E)
Sequence of PUM1 PUF domain R2-RVE (Q14671 828-1176 N899R/Y900V/Q903E): as the sequence (Q14671 828-1176 N1122R/Y1123F/Q1126T) above, with N72R, Y73V, Q76E, R295N, F296Y, T299Q counted along it
In short: as §1

[10] = molecular target: PUM1 PUF domain R4-PFN (Homo sapiens, UniProt Q14671 828-1176, N971P;H972F;Q975N)
Sequence of PUM1 PUF domain R4-PFN (Q14671 828-1176 N971P/H972F/Q975N): as the sequence (Q14671 828-1176 N1122R/Y1123F/Q1126T) above, with N144P, H145F, Q148N, R295N, F296Y, T299Q counted along it
In short: as §1

Sequence of PUM1 PUF domain R4-ACG (Q14671 828-1176 N971A/H972C/Q975G): as the sequence (Q14671 828-1176 N1122R/Y1123F/Q1126T) above, with N144A, H145C, Q148G, R295N, F296Y, T299Q counted along it

For “GGCUAGAACUAGUGGAUCCCCCGGCGCCCGGCGGCUCGAGCCCGGGUAAGUGUAAAUAGUCUGCAUGCCGCCGGGCGCCAUGCCUGCAGGUCGACUCUAGAAAACAUG”, which binding signal [1] is on record?
Its binding signal is 3.13 log2 enrichment (interaction score).

And the binding signal [2]?
Its binding signal is 4.66 log2 enrichment (interaction score).

What about the binding signal [3] of the same sequence?
Its binding signal is 4.47 log2 enrichment (interaction score).

What about the binding signal [4] of the same sequence?
Its binding signal is 4.39 log2 enrichment (interaction score).

How did the binding signal [5] turn out when “GGCUAGAACUAGUGGAUCCCCCGGCGCCCGGCGGCUCGAGCCCGGGUAAGUGUCAAUAGUCUGCAUGCCGCCGGGCGCCAUGCCUGCAGGUCGACUCUAGAAAACAUG” was run?
Its binding signal is 4.92 log2 enrichment (interaction score).

And the binding signal [6]?
Its binding signal is 2.99 log2 enrichment (interaction score).

“GGCUAGAACUAGUGGAUCCCCCGGCGCCCGGCGGCUCGAGCCCGGGUAAGUGUACAUAGUCUGCAUGCCGCCGGGCGCCAUGCCUGCAGGUCGACUCUAGAAAACAUG” was tested. Which binding signal [1] did it give?
The binding signal was 1.1 log2 enrichment (interaction score).

And the binding signal [4]?
Its binding signal is 1.92 log2 enrichment (interaction score).

How did the binding signal [2] turn out when “GGCUAGAACUAGUGGAUCCCCCGGCGCCCGGCGGCUCGAGCCCGGGUAAGCGUAAAUAGUCUGCAUGCCGCCGGGCGCCAUGCCUGCAGGUCGACUCUAGAAAACAUG” was run?
Its binding signal is 5.64 log2 enrichment (interaction score).

What about the binding signal [3] of the same sequence?
The binding signal was 4.11 log2 enrichment (interaction score).

And the binding signal [7]?
The binding signal was 3.34 log2 enrichment (interaction score).

With “GGCUAGAACUAGUGGAUCCCCCGGCGCCCGGCGGCUCGAGCCCGGGUAAGUGUAAAUUGUCUGCAUGCCGCCGGGCGCCAUGCCUGCAGGUCGACUCUAGAAAACAUG” as the sequence, how does the binding signal [8] read?
Its binding signal is 4.48 log2 enrichment (interaction score).

With “GGCUAGAACUAGUGGAUCCCCCGGCGCCCGGCGGCUCGAGCCCGGGUAAGUGUAAAGAGUCUGCAUGCCGCCGGGCGCCAUGCCUGCAGGUCGACUCUAGAAAACAUG” as the sequence, how does the binding signal [9] read?
Its binding signal is 2.9 log2 enrichment (interaction score).

“GGCUAGAACUAGUGGAUCCCCCGGCGCCCGGCGGCUCGAGCCCGGGUAAGUGUAUAUAGUCUGCAUGCCGCCGGGCGCCAUGCCUGCAGGUCGACUCUAGAAAACAUG” was tested. Which binding signal [1] did it give?
The binding signal was 0.66 log2 enrichment (interaction score).

What about the binding signal [10] of the same sequence?
The binding signal was 6.39 log2 enrichment (interaction score).

And the binding signal [4]?
The binding signal was 2.46 log2 enrichment (interaction score).

With “GGCUAGAACUAGUGGAUCCCCCGGCGCCCGGCGGCUCGAGCCCGGGUAAGUGUAAAUCGUCUGCAUGCCGCCGGGCGCCAUGCCUGCAGGUCGACUCUAGAAAACAUG” as the sequence, how does the binding signal [8] read?
The binding signal was 5.23 log2 enrichment (interaction score).

With “GGCUAGAACUAGUGGAUCCCCCGGCGCCCGGCGGCUCGAGCCCGGGUAAGUGUUAAUAGUCUGCAUGCCGCCGGGCGCCAUGCCUGCAGGUCGACUCUAGAAAACAUG” as the sequence, how does the binding signal [5] read?
The binding signal was 1.88 log2 enrichment (interaction score).

And the binding signal [6]?
Its binding signal is 3.71 log2 enrichment (interaction score).
